Only some compounds are listed: those with a hit (about 5.2% of all), similar ones and a draw of the others.
Sfp inh – Sfp phosphopantetheinyl transferase inhibition | Q9F4F7 | Biochemical Sfp PPTase activity, qHTS | Potency, µM, for the others: largest response in the series, negative = inhibition, most hits filed as inhibitors | 310,000 tested, 3.5% active | AID 1490;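 further: the enzyme is Sfp with the accession as filed and its product quenches rhodamine fluorescence; potency means the concentration at half of the fitted maximal effect; 0% = enzyme reaction without inhibitor and -100% = no enzyme wells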
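Buffer: 50 mM Hepes-Na pH 7.6, 10 mM MgCl2, 0.01% Nonidet P-40, 0.01% BSA. Enzyme 15 nM, pre-exposed to compound 15 min; substrates then added and fluorescence change tracked over 30 min.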
TrxR1 substrate – substrates of rat thioredoxin reductase 1 | purified TrxR1 substrate turnover, NADPH consumption readout | 390,000 tested, 0.01% active | Potency, µM (titrated, usually from 114 µM), without a hit: top-dose activity change, negative = substrate turnover | O89049; further: potency means the concentration at half of the fitted maximal effect; on the % scale 0 is the no-effect control and ±100 the full control effect; nearly all actives have a fitted effect of over 50% in size
Target sequence (O89049 whole entry, looked up): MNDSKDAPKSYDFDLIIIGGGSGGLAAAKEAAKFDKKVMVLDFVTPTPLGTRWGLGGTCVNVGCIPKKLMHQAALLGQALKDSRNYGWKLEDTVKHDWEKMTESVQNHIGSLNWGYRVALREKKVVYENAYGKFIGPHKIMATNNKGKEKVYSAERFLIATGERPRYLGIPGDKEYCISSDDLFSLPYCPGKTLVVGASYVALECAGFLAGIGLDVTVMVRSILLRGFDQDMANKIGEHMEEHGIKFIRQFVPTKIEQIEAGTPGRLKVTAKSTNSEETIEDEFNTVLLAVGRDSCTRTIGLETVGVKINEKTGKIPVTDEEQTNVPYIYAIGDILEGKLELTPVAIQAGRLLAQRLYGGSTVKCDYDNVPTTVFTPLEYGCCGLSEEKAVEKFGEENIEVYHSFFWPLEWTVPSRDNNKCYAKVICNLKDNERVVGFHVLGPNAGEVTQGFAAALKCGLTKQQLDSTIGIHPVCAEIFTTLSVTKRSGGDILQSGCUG
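Rat TrxR1, dispensed at 90 nM, was prereduced with 400 uM NADPH (final) for 5 min at ~22 deg C, then incubated with compound 15 min before 400 uM selenite. A first-read NADPH fluorescence drop versus no-compound background flagged substrates.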
TrxR1 inh-1 – inhibitors of rat thioredoxin reductase 1; O89049; recombinant rTrxR1, NADPH fluorescence consumption, selenite substrate; Potency, µM (highest dose often 114 µM), inactives show at the highest dose activity change, negative = inhibition, usual class: inhibitors; 390,000 tested, 1% active; AID 588453; further: potency means the concentration at half of the fitted maximal effect; on the % scale 0 is the no-effect control and ±100 the full control effect; nearly all actives have a fitted effect of over 65% in size
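Rat TrxR1 (90 nM in the dispensed reagent) was pre-reduced with 400 uM NADPH for 5 min at room temperature, then incubated with compound for 15 min. After 400 uM selenite was added, NADPH fluorescence (Ex 340/Em 450 nm) was followed for 8 min.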
mIDH1 inhibitor – human IDH1 R132H inhibition; O75874; IDH1-R132H enzyme, NADPH consumption, diaphorase/resazurin fluorescence; Potency, µM (top dose mostly 76.6 µM), inactives show at the top dose activity change, negative = inhibition, actives largely listed as inhibitors; 390,000 tested, 0.093% active; further: potency means the concentration at half of the fitted maximal effect; on the % scale 0 is the no-effect control and ±100 the full control effect; nearly all actives have a fitted effect of over 65% in size
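IDH1-R132H (0.5 ug/mL) preincubated 30 min with compound, then NADPH (0.016 mM) and alpha-KG (2 mM) added; 80 min at RT, pH 7.5. Remaining NADPH coupled via diaphorase/resazurin to fluorescence (540/590 nm); concentration-response curves normalized to no-enzyme control.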
PLK1 PBD block – blocks phosphopeptide binding to human PLK1 polo-box domain | P53350 | Plk1 PBD binding of FITC phosphopeptide, fluorescence polarization | Potency, µM, inactives show max response, negative = inhibition, usual class: inhibitors | 360,000 tested, 2.8% active; further: potency means the concentration at half of the fitted maximal effect; series mostly up to about 57 µM; on the % scale 0 is the no-effect control and ±100 the full control effect; nearly all actives have a fitted effect of over 65% in size
VDR inhibitor – inhibitors of human vitamin D receptor; P11473; VDR-SRC2-3 peptide fluorescence polarization, 2 h; Potency, µM, for the others: max response, negative = inhibition, usual class: inhibitors; 400,000 tested, 0.93% active; further: potency means the concentration at half of the fitted maximal effect; on the % scale 0 is the no-effect control and ±100 the full control effect
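Measured by FP: displacement of SRC2-3 coactivator peptide from VDR by library compounds, following a two-hour ambient incubation.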
TRb-SRC2 inh – TRb-SRC2 (human) interaction inhibition; shares compounds with TrxR1 inh-1; AlphaScreen TRb LBD-SRC2 peptide binding, luminescence; Potency, µM; 30 tested, 50% active; calls by dose curve
HepG2 viability – counter-screen for TRb-SRC2 inhibitors: HepG2 cytotoxicity | shares compounds with TrxR1 inh-1 | HepG2 viability, ATP luminescence (CellTiter-Glo), 72 h | Potency, µM | 40 tested, 50% active; calls by dose curve
AR-SRC2 inh – disrupts human androgen receptor binding to SRC2 peptide. 25 tested, under 10 active. AR-LBD Tx-SRC2-3 fluorescence polarization, 3 h. shares compounds with TrxR1 inh-1. calls only; call rule not given here
PPARg-DRIP2 inh – disrupts human PPARgamma binding to DRIP-2 peptide | AID 2449 | PPARg LBD / Texas Red DRIP-2 peptide, fluorescence polarization, 3 h | shares compounds with TrxR1 inh-1 | Potency, µM | 25 tested, under 10 active; calls by dose curve
VDR SRC2 FP – VDR-SRC2 (human) interaction inhibition, selectivity. shares compounds with TrxR1 inh-1. VDR LBD/SRC2-3 peptide, fluorescence polarization, 3 h. Potency, µM. 25 tested, under 10 active. AID 2455; calls by dose curve
GR counterassay – inhibits human glutathione reductase in TrxR1 counterassay | shares compounds with TrxR1 inh-1 | purified GR, DTNB reduction absorbance 405 nm kinetic | activity change, negative = inhibition, % at 57.1 µM | 55 tested, under 10 active | AID 652020
TrxR1 inh-2 – validation of rat thioredoxin reductase 1 inhibitors; shares compounds with TrxR1 inh-1; recombinant TrxR1, NADPH fluorescence consumption, selenite substrate; Potency, µM, most hits filed as inhibitors; 55 tested, 50% active
TrxR1 insulin – TrxR1 inhibitors: insulin reduction mechanism-of-action test; shares compounds with TrxR1 inh-1; TrxR1 Trx-coupled insulin reduction, NADPH absorbance 340 nm; Potency, µM; 55 tested, 20% active;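 active means compounds with a measured potency under 100 micromolar; inconclusive means filed, but no rule given; inactive means potency at or above that, or unmeasurable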
TrxR1 inh-3 – inhibitors of rat thioredoxin reductase 1, DTNB reduction. shares compounds with TrxR1 inh-1. purified TrxR1, DTNB reduction, A412. Potency, µM. 55 tested, 90% active;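 active means a half-inhibiting concentration could be measured and was below 100 µM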
The depositor's hits bear a star; [ ] = remark or other dose. Unless noted, the call rests on the fitted dose curve; in most records, active means well fitted curve in the direction sought with a large enough effect; inconclusive means small, poorly fitted or top-dose-only effect, or another doubt; inactive means no such curve, though single readings can be large; an effect the other way counts as inactive or inconclusive.

CCOc1cc(CNc2ccc(N3CCCC3)cc2)cc(Cl)c1OC was read as Sfp inh inconclusive, TrxR1 substrate -13%, TrxR1 inh-1 3.5µM*, mIDH1 inhibitor 19%, PLK1 PBD block -23%, VDR inhibitor inconclusive, GR counterassay -6, TrxR1 inh-2 inconclusive, TrxR1 insulin inactive and TrxR1 inh-3 8µM*.
Cc1ccc(-c2nc(C)sc2CC(=O)NCc2ccco2)cc1 was read as Sfp inh inconclusive, TrxR1 substrate 10%, TrxR1 inh-1 50µM*, mIDH1 inhibitor 2%, PLK1 PBD block -9%, VDR inhibitor -19%, GR counterassay -8, TrxR1 inh-2 5.3*, TrxR1 insulin inactive and TrxR1 inh-3 10µM*.
`CC(C)CC(=O)N1C/C=C\C[C@@H](c2ccc(Cl)cc2)N(Cc2ccc(Cl)cc2)C(=O)[C@@H]1Cc1ccccc1` gave TrxR1 substrate 1% and TrxR1 inh-1 8%.
CCOC(=O)c1c(C)oc2c1c(CN1CCN(CCO)CC1)c(O)c1ccccc12 was read as Sfp inh inconclusive, TrxR1 substrate 6%[57.1 µM], TrxR1 inh-1 1.1µM*, mIDH1 inhibitor 17%, PLK1 PBD block 1.7µM*, VDR inhibitor inconclusive, GR counterassay -21, TrxR1 inh-2 0.3*, TrxR1 insulin inactive and TrxR1 inh-3 0.77µM*.
CCCn1c(N)c(C(c2ccc(OC)cc2)N2CCN(c3ccccc3)CC2)c(=O)[nH]c1=O (stereo not drawn) was read as Sfp inh -24%, TrxR1 substrate 8%[57.1 µM], TrxR1 inh-1 10µM*, mIDH1 inhibitor 1%, PLK1 PBD block -25%, VDR inhibitor 56µM*, GR counterassay 1, TrxR1 inh-2 inconclusive, TrxR1 insulin inactive and TrxR1 inh-3 0.17µM*.
Screening Cc1ccc(-c2nn(-c3ccccc3)cc2C2CC(c3ccccc3)=NN2C(=O)CCC(=O)O)cc1 (stereo not drawn) returned Sfp inh -20%, TrxR1 substrate -2%, TrxR1 inh-1 -3%, mIDH1 inhibitor -10%, PLK1 PBD block inconclusive and VDR inhibitor 13%.
Screening CCOC(=O)c1c(C)oc2c1c(CN1CCN(C(=O)OCC)CC1)c(O)c1ccccc12 returned Sfp inh -21%, TrxR1 substrate 4%, TrxR1 inh-1 1.6µM*, mIDH1 inhibitor 8%, PLK1 PBD block inconclusive, VDR inhibitor 50µM*, GR counterassay -23, TrxR1 inh-2 inconclusive, TrxR1 insulin inactive and TrxR1 inh-3 0.33µM*.
Screening CCOc1cccc(C(=O)NC(=S)Nc2ccccc2)c1 returned Sfp inh -27%, TrxR1 substrate -15%, TrxR1 inh-1 32µM*, mIDH1 inhibitor 4%, PLK1 PBD block -4%, VDR inhibitor -10%, GR counterassay -3, TrxR1 inh-2 6.7*, TrxR1 insulin inactive and TrxR1 inh-3 74µM*.
`CCOC(=O)c1nn(-c2ccc(C)c(C)c2)cc1O` gave Sfp inh 4%, TrxR1 substrate -2%, TrxR1 inh-1 -4%, mIDH1 inhibitor 4%, PLK1 PBD block 1% and VDR inhibitor 1%.
Screening O=C(COC(=O)c1cc([N+](=O)[O-])ccc1Cl)NC1C2CC3CC(C2)CC1C3 (stereo not drawn) returned TRb-SRC2 inh inactive, HepG2 viability inactive, AR-SRC2 inh inactive, PPARg-DRIP2 inh inactive and VDR SRC2 FP inactive.
For CCCOc1cccc(C(=O)NC(=S)Nc2ccc(N3CCN(C)CC3)cc2)c1 the results were Sfp inh 3%, TrxR1 substrate -5%, TrxR1 inh-1 79µM*, mIDH1 inhibitor -1%, PLK1 PBD block -16%, VDR inhibitor -9%, GR counterassay -11, TrxR1 inh-2 5.3*, TrxR1 insulin inactive and TrxR1 inh-3 inactive.
For O=C(COC(=O)c1cc([N+](=O)[O-])ccc1F)NC1C2CC3CC(C2)CC1C3 (stereo not drawn) the results were TRb-SRC2 inh inactive, HepG2 viability inactive, AR-SRC2 inh inactive, PPARg-DRIP2 inh inactive and VDR SRC2 FP inactive.
Screening C[S+](=O)([O-])c1ccc(C(=O)OCC(=O)NC2C3CC4CC(C3)CC2C4)cc1 (stereo not drawn) returned TRb-SRC2 inh inactive, HepG2 viability inactive, AR-SRC2 inh inactive, PPARg-DRIP2 inh inactive and VDR SRC2 FP inactive.
For COc1cc(CCNC(=O)c2ccc3c(c2)c(C)c(C)n3Cc2cccc(C)c2)cc(OC)c1OC the results were TrxR1 substrate -1%[57.1 µM], TrxR1 inh-1 12%[57.1 µM], mIDH1 inhibitor -11% and VDR inhibitor 6%.
`CC(=O)C1=C(O)C(=O)N(c2ccc(Br)cn2)C1c1ccccc1[N+](=O)[O-]` (stereo not drawn) gave Sfp inh -27%, TrxR1 substrate -10%, TrxR1 inh-1 1%, mIDH1 inhibitor 0%, PLK1 PBD block inconclusive and VDR inhibitor 0%.

Assay outcomes (PubChem BioAssay)
